Several values for one entry are separate records, joined by “and”; a condition that tells them apart may be missing. Equal values may be shown once. Records with an inconclusive call do not appear. Activity calls are given as the source filed them. Unless noted, calls come from the whole dose curve; as a rule, active = well fitted curve in the direction sought with a large enough effect; inconclusive = small, poorly fitted or top-dose-only effect, or another doubt; inactive = no such curve, though single readings can be large; an effect the other way counts as inactive or inconclusive.
Legend:
[1] = AP1 Signaling Pathway (AID 357; active = well fitted curve in either direction with a large enough effect, not every such curve was filed as active;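 note: ME-180 reporter cells stimulated with EGF at its EC50 level; % is set by controls: 0 for no effect and ±100 for the full control effect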); conditions: ME-180 AP-1-bla reporter, EGF-induced, beta-lactamase ratio, 5 h
Procedure, shortened: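 Beta-lactamase reporter under AP-1 response element, ME-180 background. Stimulus: EC50 EGF. Compound exposure 5 h, 37 °C. Detection: CCF4, 2.5 h RT, 460/530 nm. Values: AC50 from titration.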

[2] = target: Cytochrome P450 1A2 (Homo sapiens) (UniProt P05177); experiment: p450-cyp1a2 (AID 410; calls by dose curve; note: potency is the fitted concentration of half-maximal effect;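 for activity change, negative = inhibition: -100% = full effect of reference inhibitor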); conditions: recombinant CYP1A2, luciferin-ME demethylation, luminescence; series mostly up to 57 µM
Cytochrome P450 1A2 (Homo sapiens), sequence (P05177 whole entry, looked up): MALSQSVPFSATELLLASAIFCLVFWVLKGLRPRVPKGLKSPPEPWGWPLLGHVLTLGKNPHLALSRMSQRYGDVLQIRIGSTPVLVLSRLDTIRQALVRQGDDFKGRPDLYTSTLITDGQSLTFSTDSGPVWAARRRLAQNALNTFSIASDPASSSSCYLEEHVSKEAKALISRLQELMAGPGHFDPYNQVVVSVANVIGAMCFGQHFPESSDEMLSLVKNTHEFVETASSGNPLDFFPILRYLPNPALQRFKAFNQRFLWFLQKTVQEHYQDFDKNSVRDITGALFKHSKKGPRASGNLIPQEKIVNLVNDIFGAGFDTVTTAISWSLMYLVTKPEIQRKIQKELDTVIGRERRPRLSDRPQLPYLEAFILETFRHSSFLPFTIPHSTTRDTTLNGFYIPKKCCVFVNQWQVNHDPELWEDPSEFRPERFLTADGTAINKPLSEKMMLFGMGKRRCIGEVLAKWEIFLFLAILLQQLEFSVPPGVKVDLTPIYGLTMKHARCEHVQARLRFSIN
Procedure, shortened: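 20nM CYP1A2, 100uM Luciferin-ME (=Km), 100mM KPO4; cpd 10 min RT; +NADPH regen, 60 min RT; stop/detect 20 min; luminescence. Normalized to furafylline 57 uM = full inhibition.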

[3] = Stat Signaling Pathway (AID 446; active = well fitted curve in either direction with a large enough effect, not every such curve was filed as active;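 note: ME-180 cervical cancer cells given 40 pM IL-6 alongside compound; SIE-controlled beta-lactamase reporter measured as 460/530 nm FRET emission ratio; % is set by controls: 0 for no effect and ±100 for the full control effect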); conditions: ME-180 (cervical carcinoma) SIE beta-lactamase reporter, IL-6 stimulated, 5 h
Procedure, shortened: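 FRET read-out (405 nm excitation, 460/530 nm emission) of a beta-lactamase reporter under a STAT-inducible element in ME-180 cervical carcinoma cells. Cells with compound receive 40 pM IL-6 for 5 h. Values are normalised to AC90 stimulation and AC90 JAK-inhibitor controls.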

[4] = target: Glucocorticoid receptor (Homo sapiens) (UniProt P04150); experiment: GR-GFP Redistribution (AID 450;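 active = compounds whose dose series gives a full or clear partial fitted curve of increased nuclear translocation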; note: potency is the fitted concentration of half-maximal effect); conditions: U2OS GR-GFP nuclear translocation, laser cytometry, 2 h
Glucocorticoid receptor (Homo sapiens), sequence (P04150 whole entry, looked up, the tested form may be a part): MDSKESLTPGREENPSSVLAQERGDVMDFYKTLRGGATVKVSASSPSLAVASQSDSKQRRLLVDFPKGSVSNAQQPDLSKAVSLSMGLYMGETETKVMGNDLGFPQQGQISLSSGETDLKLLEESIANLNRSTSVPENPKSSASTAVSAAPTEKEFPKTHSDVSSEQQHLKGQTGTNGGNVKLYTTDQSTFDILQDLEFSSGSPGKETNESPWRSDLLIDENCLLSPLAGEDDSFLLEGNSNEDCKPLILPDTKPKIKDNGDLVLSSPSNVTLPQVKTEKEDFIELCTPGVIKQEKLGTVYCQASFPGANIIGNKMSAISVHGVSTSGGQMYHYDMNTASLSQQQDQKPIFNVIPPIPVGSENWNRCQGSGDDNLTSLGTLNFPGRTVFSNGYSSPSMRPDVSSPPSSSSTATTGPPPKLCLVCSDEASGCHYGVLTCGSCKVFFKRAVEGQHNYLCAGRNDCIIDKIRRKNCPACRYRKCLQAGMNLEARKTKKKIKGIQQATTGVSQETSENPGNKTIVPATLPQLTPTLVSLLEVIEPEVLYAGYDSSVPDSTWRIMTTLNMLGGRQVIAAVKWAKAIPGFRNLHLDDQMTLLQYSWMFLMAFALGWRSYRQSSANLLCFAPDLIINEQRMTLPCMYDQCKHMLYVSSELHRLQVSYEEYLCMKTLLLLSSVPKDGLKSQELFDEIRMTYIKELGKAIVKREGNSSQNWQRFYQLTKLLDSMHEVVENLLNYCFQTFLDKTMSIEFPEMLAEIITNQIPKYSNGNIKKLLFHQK

[5] = target: Glucocorticoid receptor (Homo sapiens) (UniProt P04150); experiment: GR-EFC Redistribution (AID 451; calls by dose curve; note: potency is the fitted concentration of half-maximal effect); conditions: CHO-K1 GR-EFC translocation, beta-gal luminescence, 2 h
Procedure, shortened: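 Translocation of GR-ED fusion to nuclear EA restores b-gal, read by luminescence after 1 h room-temperature detection. Engineered CHO-K1 biosensor cells, 1,000/well, exposed 2 h at 37 C to titrations up to 46 uM final.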

[6] = target: Mitogen-activated protein kinase 10 (Mus musculus) (UniProt Q61831); experiment: JNK3 AlphaScreen Assay (AID 530; active = well fitted curve in either direction with a large enough effect, not every such curve was filed as active;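 note: kinase came from lysate of stimulated human HepG2 cells; signal reports phosphorylation of biotinylated GST-cJun 1-79 at Ser73 with 10 µM ATP; % is set by controls: 0 for no effect and ±100 for the full control effect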); conditions: JNK3 lysate, c-Jun phosphorylation; series mostly up to 57.1 µM
Procedure, shortened: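 Kinase buffer: 20 mM Tris-HCl pH 7.6, 10 mM MgCl2, 1 mM DTT, 0.1 mM Na3VO4, 0.01% Tween-20; ATP 10 uM. Substrate biotin-GST-cJun(1-79), enzyme from activated HepG2 lysates. Detection by Ser73 phospho-antibody AlphaScreen.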

[7] = target: 3',5'-cyclic-AMP phosphodiesterase 4B (Homo sapiens) (UniProt Q07343); experiment: qHTS Assay for Inhibitors of PDE-IV (AID 607; active = well fitted activation curve with a large enough effect in the main read-out, with a control signal flat, not every such curve was filed as active; note: % of control where 0% means no effect); conditions: HEK293 ACTOne CNG channel cells, membrane potential fluorescence; series mostly up to 22.9 µM
3',5'-cyclic-AMP phosphodiesterase 4B (Homo sapiens), sequence (Q07343 whole entry, looked up): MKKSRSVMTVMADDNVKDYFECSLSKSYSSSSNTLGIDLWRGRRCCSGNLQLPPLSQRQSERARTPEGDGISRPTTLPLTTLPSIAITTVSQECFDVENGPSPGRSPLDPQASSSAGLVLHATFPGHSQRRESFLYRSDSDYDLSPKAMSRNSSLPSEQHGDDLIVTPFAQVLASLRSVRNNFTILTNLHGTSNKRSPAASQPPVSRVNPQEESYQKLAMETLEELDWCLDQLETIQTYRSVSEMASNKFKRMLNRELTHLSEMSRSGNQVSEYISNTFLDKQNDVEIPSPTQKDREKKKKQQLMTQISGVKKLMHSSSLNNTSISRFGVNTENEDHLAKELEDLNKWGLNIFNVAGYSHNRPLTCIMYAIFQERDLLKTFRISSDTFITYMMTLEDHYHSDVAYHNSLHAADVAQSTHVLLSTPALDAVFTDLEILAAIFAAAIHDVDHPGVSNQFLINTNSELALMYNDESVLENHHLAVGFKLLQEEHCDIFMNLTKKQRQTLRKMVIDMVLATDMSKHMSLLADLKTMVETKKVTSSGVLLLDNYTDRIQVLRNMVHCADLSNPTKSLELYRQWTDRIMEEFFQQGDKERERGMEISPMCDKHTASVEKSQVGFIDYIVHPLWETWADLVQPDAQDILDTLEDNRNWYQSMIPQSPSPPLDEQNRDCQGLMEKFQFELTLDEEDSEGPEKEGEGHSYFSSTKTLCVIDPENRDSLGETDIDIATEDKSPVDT
Procedure, shortened: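 Cell-based read-out of cAMP via a modified cyclic nucleotide-gated channel and membrane potential dye (535/590 nm) in HEK293 cells expressing PDE4 endogenously. Compounds tested up to 22.9 uM final; 100 uM RO 20-1724 reference.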

[8] = target: Guanine nucleotide-binding protein G(i) subunit alpha-1 (Homo sapiens) (UniProt P63096); experiment: qHTS Assay for Inhibitors of RGS12 GoLoco Motif Activity (Green Fluorophore) (AID 879); conditions: Galphai1/FITC-RGS12 GoLoco peptide, fluorescence polarization; series mostly up to 57.1 µM;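 note: 0% = labeled peptide with Gαi1 and full inhibition = labeled peptide alone without protein; negative values mean loss of peptide binding seen as reduced polarization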
Guanine nucleotide-binding protein G(i) subunit alpha-1 (Homo sapiens), sequence (P63096 whole entry, looked up): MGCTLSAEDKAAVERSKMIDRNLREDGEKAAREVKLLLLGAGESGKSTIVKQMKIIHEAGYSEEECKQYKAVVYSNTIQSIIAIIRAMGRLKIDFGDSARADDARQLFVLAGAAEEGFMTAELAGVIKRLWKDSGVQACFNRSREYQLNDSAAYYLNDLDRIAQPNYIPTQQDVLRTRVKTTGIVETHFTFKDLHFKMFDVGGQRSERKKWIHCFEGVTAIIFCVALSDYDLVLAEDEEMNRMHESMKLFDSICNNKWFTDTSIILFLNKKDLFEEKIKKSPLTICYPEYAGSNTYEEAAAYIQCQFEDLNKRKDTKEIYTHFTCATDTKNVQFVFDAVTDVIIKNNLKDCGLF
Procedure, shortened: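 A drop in FITC polarization marked displacement of the FITC-tagged RGS12 GoLoco peptide (10 nM) from Gαi1 (50 nM). Compounds were incubated 10 min at room temperature in Tris pH 7.5 buffer containing 150 mM NaCl, 0.1 mM GDP and 0.05% NP40; unlabeled peptide titration served as control.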

[9] = target: Pyruvate kinase (Leishmania mexicana) (UniProt Q27686); experiment: qHTS Validation Assay for Inhibitors of Leishmania Mexicana Pyruvate Kinase (AID 945);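 note: 0% = DMSO only neutral control wells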; conditions: purified L. mexicana pyruvate kinase, enzyme activity, E451W mutant enzyme; series mostly up to 57.5 µM
Pyruvate kinase (Leishmania mexicana), sequence (Q27686 2-499 E452W): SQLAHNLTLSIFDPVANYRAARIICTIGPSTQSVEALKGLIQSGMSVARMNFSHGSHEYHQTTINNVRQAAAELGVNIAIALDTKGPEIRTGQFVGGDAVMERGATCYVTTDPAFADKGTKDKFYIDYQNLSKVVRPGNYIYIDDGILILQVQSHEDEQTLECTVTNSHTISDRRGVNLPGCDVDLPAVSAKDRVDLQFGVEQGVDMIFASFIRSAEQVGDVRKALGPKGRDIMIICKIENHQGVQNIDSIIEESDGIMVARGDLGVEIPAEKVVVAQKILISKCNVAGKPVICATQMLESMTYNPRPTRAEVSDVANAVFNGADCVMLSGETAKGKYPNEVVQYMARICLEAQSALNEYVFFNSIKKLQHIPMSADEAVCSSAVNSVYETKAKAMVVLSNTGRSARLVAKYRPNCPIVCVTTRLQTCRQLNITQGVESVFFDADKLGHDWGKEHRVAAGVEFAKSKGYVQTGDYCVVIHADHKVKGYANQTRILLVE
Procedure, shortened: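 Read-out: luminescence from PKLight stop/detection reagent, data normalized to DMSO. Reaction: 0.2 nM E451W LmPYK, 0.5 mM PEP, 0.1 mM ADP, pH 7.2, 1 h room temperature.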

[10] = target: Pyruvate kinase PKM (Homo sapiens) (UniProt P14618); experiment: qHTS Assay for Activators of Human Muscle Pyruvate Kinase (AID 954; active = well fitted curve in the direction sought with a large enough effect, not every such curve was filed as active;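 note: 0% = uninhibited enzyme and -100% = no enzyme or full thiadiazolimine inhibition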); conditions: purified human muscle pyruvate kinase, luciferase-coupled luminescence, 1 h; series mostly up to 57.5 µM
Pyruvate kinase PKM (Homo sapiens), sequence (P14618 whole entry, looked up): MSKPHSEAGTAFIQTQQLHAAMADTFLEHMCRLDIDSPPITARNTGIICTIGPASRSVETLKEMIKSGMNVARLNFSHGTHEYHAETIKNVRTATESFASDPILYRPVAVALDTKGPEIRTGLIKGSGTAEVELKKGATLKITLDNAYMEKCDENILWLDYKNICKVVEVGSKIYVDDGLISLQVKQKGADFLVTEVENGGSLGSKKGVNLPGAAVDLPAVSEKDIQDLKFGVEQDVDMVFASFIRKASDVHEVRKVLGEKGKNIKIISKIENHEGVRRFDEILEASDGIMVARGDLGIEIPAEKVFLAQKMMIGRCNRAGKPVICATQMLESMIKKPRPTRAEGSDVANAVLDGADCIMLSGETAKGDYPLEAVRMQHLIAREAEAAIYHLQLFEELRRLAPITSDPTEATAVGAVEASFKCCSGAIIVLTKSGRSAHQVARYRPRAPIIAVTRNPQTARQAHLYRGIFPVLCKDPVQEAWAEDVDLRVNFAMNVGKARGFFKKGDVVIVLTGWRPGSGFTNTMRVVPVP
Procedure, shortened: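 ATP production by PKM2 detected via luciferase luminescence after 1 h room-temperature reaction (0.1 nM enzyme, PEP at Km 0.5 mM, ADP 0.1 mM, pH 7.2 imidazole buffer). Inhibition scaled to no-enzyme control; activation referenced to 0.3 nM enzyme wells.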

[11] = qHTS Assay for Lipid Storage Modulators (AID 1519; calls by dose curve); conditions: Drosophila S3 cells, BODIPY lipid droplet/cell ratio, laser cytometry, cells loaded with oleic acid; for activity change, negative = inhibition: at 25.7 µM (top of the series)
Procedure, shortened: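 Cells seeded at 5,000 per well were treated with compounds over a concentration series and loaded with oleic acid (400 uM, as added). Lipid droplet fluorescence (488 nm excitation, 500-530 nm channel) was read by laser-scanning cytometry and normalized to 20 uM Triacsin C.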

[12] = target: ATP-dependent 6-phosphofructokinase (Trypanosoma brucei brucei) (UniProt O15648); experiment: qHTS Assay to Find Inhibitors of T. brucei phosphofructokinase: hit validation (AID 492961);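 note: luminescence reports ADP formed as PFK phosphorylates fructose-6-phosphate with ATP; % is set by controls: 0 for no effect and ±100 for the full control effect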; conditions: T. brucei PFK, ADP-Glo luminescence; series mostly up to 24.3 µM
ATP-dependent 6-phosphofructokinase (Trypanosoma brucei brucei), sequence (O15648 whole entry, looked up): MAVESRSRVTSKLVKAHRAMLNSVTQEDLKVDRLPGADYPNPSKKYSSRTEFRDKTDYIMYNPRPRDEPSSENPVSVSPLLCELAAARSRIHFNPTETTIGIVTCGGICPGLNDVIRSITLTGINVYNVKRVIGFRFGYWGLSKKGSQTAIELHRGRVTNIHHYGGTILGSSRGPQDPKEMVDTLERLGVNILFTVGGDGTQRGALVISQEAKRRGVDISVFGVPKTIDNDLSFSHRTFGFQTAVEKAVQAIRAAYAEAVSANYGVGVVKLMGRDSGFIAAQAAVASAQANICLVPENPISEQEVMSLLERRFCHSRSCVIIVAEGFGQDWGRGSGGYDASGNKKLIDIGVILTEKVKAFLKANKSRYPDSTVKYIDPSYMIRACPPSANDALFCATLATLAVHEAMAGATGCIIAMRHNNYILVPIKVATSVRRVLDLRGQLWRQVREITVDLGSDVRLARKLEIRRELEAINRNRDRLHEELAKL
Procedure, shortened: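 Measures ADP output of PFK (1.25 nM) at 0.1 mM ATP, 0.5 mM F6P, pH 8.0 TEA buffer with 5 mM MgCl2. No-enzyme wells define full inhibition; uninhibited enzyme wells define zero.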

[13] = target: Ubiquitin carboxyl-terminal hydrolase 1 (Homo sapiens) (UniProt O94782); experiment: Inhibitors of USP1/UAF1: Pilot qHTS (AID 504865); conditions: purified USP1/UAF1, Ub-rhodamine cleavage fluorescence; series mostly up to 54.9 µM;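 note: rhodamine fluorescence freed from ubiquitin-rhodamine substrate followed over time; top concentration of the series differs between compounds; % is set by controls: 0 for no effect and ±100 for the full control effect; nearly all actives have a fitted effect of over 35% in size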
Ubiquitin carboxyl-terminal hydrolase 1 (Homo sapiens), sequence (O94782 whole entry, looked up): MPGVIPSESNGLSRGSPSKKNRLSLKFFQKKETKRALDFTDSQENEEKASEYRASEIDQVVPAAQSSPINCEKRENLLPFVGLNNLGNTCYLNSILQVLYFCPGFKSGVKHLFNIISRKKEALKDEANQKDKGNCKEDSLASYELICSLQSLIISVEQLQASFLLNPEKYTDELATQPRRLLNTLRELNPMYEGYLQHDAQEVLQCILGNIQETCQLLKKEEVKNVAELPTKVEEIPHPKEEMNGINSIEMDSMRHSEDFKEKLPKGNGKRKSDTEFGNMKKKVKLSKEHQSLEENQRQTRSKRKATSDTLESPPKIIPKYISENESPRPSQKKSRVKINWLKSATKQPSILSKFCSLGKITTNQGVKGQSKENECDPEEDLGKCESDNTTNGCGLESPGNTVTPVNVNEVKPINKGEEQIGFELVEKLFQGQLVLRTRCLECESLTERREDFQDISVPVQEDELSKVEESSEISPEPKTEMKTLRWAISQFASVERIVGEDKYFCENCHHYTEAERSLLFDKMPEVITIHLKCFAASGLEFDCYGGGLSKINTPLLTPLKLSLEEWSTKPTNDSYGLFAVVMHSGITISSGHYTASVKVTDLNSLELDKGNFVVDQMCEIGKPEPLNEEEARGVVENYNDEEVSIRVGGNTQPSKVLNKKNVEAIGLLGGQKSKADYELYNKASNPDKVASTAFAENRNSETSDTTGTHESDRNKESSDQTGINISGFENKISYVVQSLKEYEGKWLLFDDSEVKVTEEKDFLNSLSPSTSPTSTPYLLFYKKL
Procedure, shortened: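 USP1/UAF1 complex at 1 nM preincubated 15 min at room temperature with compound, then Ub-Rho substrate added at 150 nM final. Fluorescence (480/540 nm) read kinetically in 50 mM HEPES pH 7.8, 0.5 mM EDTA, 1 mM TCEP, 0.1 mg/ml BSA, 0.01% Tween-20.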

[14] = target: Luciferin 4-monooxygenase (Photinus pyralis) (UniProt P08659); experiment: Biochemical firefly luciferase enzyme assay for NPC (AID 624030);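 note: purified P. pyralis luciferase at 10 nM with luciferin and ATP substrate; 0% = DMSO and -100% = full luciferase inhibition by PTC124 control; nearly all actives have a fitted effect of over 70% in size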; conditions: purified P. pyralis luciferase, luminescence, 5 min; series mostly up to 58.6 µM
Procedure, shortened: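 Direct inhibition of firefly luciferase enzyme (10 nM final, 50 mM Tris Acetate) assessed by luminescence within 5 minutes. Percent activity scaled between DMSO and PTC124 positive control, with concentration-effect curves classified by fit quality and response.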

AS120 = experiment: qHTS profiling for inhibitors of Plasmodium falciparum proliferation (AID 504749); note: nearly all actives have a fitted effect of over 60% in size; note: potency is the fitted concentration of half-maximal effect;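 for activity, negative = inhibition: 0% = DMSO vehicle and full inhibition = artemisinin control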; conditions: P. falciparum in erythrocytes, SYBR Green DNA, 72 h; series mostly up to 28.7 µM
Procedure, shortened: (§1)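 In a 72 h erythrocytic culture (37 C, humidified, 5% CO2) at 2.5% hematocrit and 0.3% starting parasitemia, compounds were tested; SYBR Green I in detergent lysis buffer stained parasite DNA overnight.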

CP238 = experiment: as above; conditions: P. falciparum in erythrocytes, SYBR Green DNA, 72 h; series mostly up to 12.8 µM
Procedure, shortened: as §1

CP265 = experiment: as above; conditions: P. falciparum in erythrocytes, SYBR Green DNA, 72 h; series mostly up to 12.8 µM
Procedure, shortened: as §1

FAB9 = experiment: as above; conditions: P. falciparum in erythrocytes, SYBR Green DNA, 72 h; series mostly up to 12.8 µM
Procedure, shortened: as §1

[15] = NFAT Signaling Pathway (AID 444; active = well fitted curve in either direction with a large enough effect, not every such curve was filed as active); conditions: Jurkat NFAT-bla M1, carbachol, beta-lactamase ratio, 5 h
Procedure, shortened: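 Read-out: CCF4 FRET ratio (460 nm/530 nm) after 1 h RT dye loading, used for %activity and AC50 from titration series. Cells: Jurkat NFAT-β-lactamase/M1 line, treated with compound plus 1 uM carbachol for 5 h, 37 °C.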

[16] = qHTS profiling for inhibitors of Plasmodium falciparum proliferation (AID 504749); note: potency is the fitted concentration of half-maximal effect;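 for activity, negative = inhibition: 0% = DMSO vehicle and full inhibition = artemisinin control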; for all read-outs here: nearly all actives have a fitted effect of over 60% in size; conditions: P. falciparum in erythrocytes, SYBR Green DNA, 72 h; for activity, negative = inhibition: at 12.8 µM (top of the series)
Procedure, shortened: as §1

[17] = at 7.69 µM (top of the series) unless noted
[18] = measured here: cell count channel max response
[19] = measured here: lipid channel max response

CCN(CC)CC#CCOC(=O)[C@@](O)(c1ccccc1)C1CCCCC1
inactive: activity change, negative = inhibition ([1]; at 17.2 µM (top of the series)) 0.766% | activity change, negative = inhibition ([1]; at 38 µM (top of the series)) -1.31% | activity, negative = inhibition [3, 17] -21.9% [at 38 µM] | Potency [4] > 46 µM and > 20.6 µM | Potency [5] > 46 µM and > 20.6 µM | Potency [6] | Potency [7] | Potency [8] | outcome [9] | outcome [10] | activity change, negative = inhibition [11] -3.63% | outcome [12] | Potency [13] | outcome [14] | Potency (AS120) | Potency (CP238) | Potency (CP265) | Potency (FAB9)
-6.72%: max response [11, 18]
active: Potency [2] 3.98 µM and 1.26 µM
-11.7%: max response [11, 19]

CC1(C)O[C@@H]2C[C@H]3[C@H]4C[C@H](F)C5=CC(=O)C=C[C@@]5(C)[C@@H]4[C@H](O)C[C@]3(C)[C@]2(C(=O)CO)O1
active: Potency [4] 3.95 nM | Potency [5] 4.85 nM
inactive: activity change, negative = inhibition [1, 17] 21.4% [at 17.2 µM] | Potency [2] | activity change, negative = inhibition [15, 17] -5.12% [at 17.2 µM] | activity, negative = inhibition [3, 17] -5.69% [at 17.2 µM] | Potency [7] | activity change, negative = inhibition [11] -4.94% | outcome [12] | Potency [13] | outcome [14] | activity, negative = inhibition ([16]; parasite line A) -1.94% | activity, negative = inhibition ([16]; parasite line B) 13.2% | Potency (AS120) | Potency (CP238) | Potency (CP265) | Potency (FAB9)
-24%: max response [11, 18]
-28.6%: max response [11, 19]

CC(=O)O[C@]1(C(C)=O)CC[C@@H]2[C@@H]3C=C(Cl)C4=CC(=O)[C@H]5C[C@@H]5[C@]4(C)[C@H]3CC[C@]21C
-4.56%: max response [11, 18]
-7.45%: max response [11, 19]
inactive: activity change, negative = inhibition ([1]; at 17.2 µM (top of the series)) 5.64% | activity change, negative = inhibition ([1]; at 38 µM (top of the series)) 3.07% | Potency [2] | activity change, negative = inhibition ([15]; at 17.2 µM (top of the series)) -18.6% | activity change, negative = inhibition ([15]; at 38 µM (top of the series)) -9.31% | activity, negative = inhibition [3, 17] -5.59% [at 17.2 µM] | Potency [6] | Potency [7] | Potency [8] | outcome [9] | outcome [10] | activity change, negative = inhibition [11] -2.31% | Potency [13]

C[C@@]12C[C@@H](O)[C@H]3[C@@H](CCC4=CC(=O)CC[C@]43C)[C@H]1CC[C@H]2C(=O)CO
active: Potency [4] 74.2 nM and 8.8 nM | Potency [5] 179 nM
inactive: activity change, negative = inhibition ([1]; at 17.2 µM (top of the series)) 4.07% | activity change, negative = inhibition ([1]; at 38 µM (top of the series)) -3.18% | activity change, negative = inhibition ([15]; at 17.2 µM (top of the series)) 0.118% | activity change, negative = inhibition ([15]; at 38 µM (top of the series)) -0.571% | activity, negative = inhibition ([3]; at 17.2 µM (top of the series)) -0.637% | activity, negative = inhibition ([3]; at 38 µM (top of the series)) -1.77% | Potency [7] | activity change, negative = inhibition [11] -3.75% | Potency [13]
-3.56%: max response [11, 18]
-9.53%: max response [11, 19]

CCN(CC)CCC[C@H](C)Nc1ccnc2cc(Cl)ccc12
inactive: activity change, negative = inhibition ([1]; at 17.2 µM (top of the series)) 13.4% | activity change, negative = inhibition ([1]; at 38 µM (top of the series)) 1.88% | activity change, negative = inhibition ([15]; at 17.2 µM (top of the series)) -9.2% | activity change, negative = inhibition ([15]; at 38 µM (top of the series)) -24.9% | activity, negative = inhibition ([3]; at 17.2 µM (top of the series)) 3.07% | activity, negative = inhibition ([3]; at 38 µM (top of the series)) 15.2% | Potency [4] > 46 µM and > 20.6 µM | Potency [5] > 46 µM and > 20.6 µM | Potency [6] | Potency [7] | Potency [8] | outcome [9] | outcome [10] | activity change, negative = inhibition [11] -0.708% | outcome [12] | Potency [13] | outcome [14]
-16%: max response [11, 19]
-15.4%: max response [11, 18]
active: Potency ([16]; parasite line A) 158 nM | Potency ([16]; parasite line B) 316 nM | Potency (AS120) 11200 nM | Potency (CP238) 10000 nM | Potency (FAB9) 141 nM
